High-throughput results from PubChem.
Most compounds without a hit are left out; they make up all but 4.1% or so of the library.
CHT PAM = CHT positive allosteric modulators, primary screen, cell-based, membrane potential dye, choline EC20; High affinity choline transporter 1 (Homo sapiens), Q9GZV3; CHT-expressing cells; stronger effect = higher value; LV-AA mutant CHT in HEK293 cells; B-score at 10 µM; hit rate 0.49% among 310,000;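 active = initial fluorescence not abnormally high and integrated response B-score, plate-corrected, over 3 SD above library mean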
MEKK3 PB1 HTS = modulators of MEKK3-MEK5 PB1 binding, primary screen, biochemical, wildtype MEKK3, multiplex bead flow cytometry, Alexa488-MEK5. hit rate 1.4% among 290,000. binding response (% of control), % at 10 µM. Mitogen-activated protein kinase kinase kinase 3 (Homo sapiens), Q99759. bead-based flow cytometry, Alexa488-MEK5 binding to MEKK3; actives lie on both sides; 0 = blocked by unlabeled MEK5, 100 = vehicle;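 active = binding response more than 3 SD above or below the average of its plate-row segment, actives on both sides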;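 also: Alexa488 bead fluorescence after subtracting the streptavidin-only scavenger bead signal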
Target sequence (Q99759 whole entry, looked up): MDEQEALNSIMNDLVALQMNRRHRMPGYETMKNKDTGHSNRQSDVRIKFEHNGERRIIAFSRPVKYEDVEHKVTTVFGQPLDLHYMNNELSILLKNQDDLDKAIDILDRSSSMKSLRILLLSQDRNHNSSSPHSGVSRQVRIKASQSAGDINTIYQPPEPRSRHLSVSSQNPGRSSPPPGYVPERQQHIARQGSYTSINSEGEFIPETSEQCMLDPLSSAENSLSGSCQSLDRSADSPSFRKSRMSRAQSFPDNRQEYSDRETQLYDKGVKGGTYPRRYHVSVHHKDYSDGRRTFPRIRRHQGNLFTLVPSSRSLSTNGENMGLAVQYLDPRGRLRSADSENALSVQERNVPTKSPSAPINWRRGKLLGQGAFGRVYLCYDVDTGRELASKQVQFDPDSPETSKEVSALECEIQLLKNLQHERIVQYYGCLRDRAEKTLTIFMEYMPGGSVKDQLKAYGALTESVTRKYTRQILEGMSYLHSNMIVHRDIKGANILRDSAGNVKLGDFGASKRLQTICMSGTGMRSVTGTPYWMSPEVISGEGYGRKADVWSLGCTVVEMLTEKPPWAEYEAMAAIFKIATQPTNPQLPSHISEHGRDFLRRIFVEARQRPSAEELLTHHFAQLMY
SUMO Mot1 rescue = yeast Mot1-301 growth rescue at high temperature, primary screen, SUMOylation pathway inhibitor project, S. cerevisiae, ATP luminescence, 38.5C; S. cerevisiae Mot1-301 growth rescue; percent above DMSO median, 100 means doubled; growth rescue, % at 18.8 µM; hit rate 1% among 320,000; AID 2716, 2010;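 active = every valid replicate shows activation above 250% relative to neutral control wells; inactive = the rest, any valid replicate at or below 250%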;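 also: OY570 slx delta 5 strain wells were the positive control but not used for scaling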
MEKK2 WT-MEK5 = modulators of MEK5 binding to wildtype MEKK2, primary screen, biochemical, multiplex bead flow cytometry, Alexa488-MEK5. Mitogen-activated protein kinase kinase kinase 2 (Homo sapiens), Q9Y2U5. Alexa488-MEK5 binding to MEKK2 WT; actives lie on both sides. binding response (% of control), % at 10 µM. hit rate 1.1% among 290,000; in the data active = binding response below about 67% or above about 130%
CHT inh = inhibitors of human choline transporter CHT. High affinity choline transporter 1 (Homo sapiens), Q9GZV3. CHT-expressing cells, membrane potential dye, choline response; stronger effect = lower value. B-score at 10 µM. hit rate 0.86% among 310,000. AID 488975, 2010;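 active = B-score over 3 SD under the library average, and starting fluorescence ratio not unusually high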;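 also: choline stimulus applied at its EC90 after an EC20 pre-addition; B-score computed on integrated fluorescence ratio after choline addition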
MEKK2 mut-MEK5 = MEK5 binding signal on mutant MEKK2 PB1, primary screen, biochemical, multiplex bead flow cytometry, Alexa488-MEK5; Alexa488-MEK5 binding to MEKK2 mutant; percent response, % at 10 µM; hit rate 0.35% among 290,000; AID 1530, 2009; in the data active = percent response above about 24%, passing the limit was not always enough
MEKK2wt confirm = modulators of MEK5 binding to wildtype MEKK2, confirmation, biochemical, single concentration, multiplex bead flow cytometry; shares compounds with MEKK3 PB1 HTS; Alexa488-MEK5 binding to MEKK2 WT; actives lie on both sides; binding response (% of control), % at 10 µM; hit rate 2.4% among 5,900; in the data active = binding response below about 16% or above about 210%; inactive = in between
MEKK2mut-MEK5 = mutant MEKK2 PB1-MEK5 binding signal retest – biochemical, single concentration, multiplex bead flow cytometry, confirmation; shares compounds with MEKK3 PB1 HTS; Alexa488-MEK5 binding to MEKK2 mutant; hit rate 2% among 5,900; AID 1893, 2009; percent response, % at 10 µM; in the data active = percent response mostly above about 71%, no sharp cut-off; inactive = mostly below about 38%;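 also: higher means compound restores mutant binding toward wildtype level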
MEKK3 confirm = MEKK3 wild-type PB1 binding to MEK5, inhibitors, confirmation, biochemical, bead multiplex flow cytometry, single concentration, wildtype; binding response (% of control), % at 10 µM; hit rate 1.8% among 5,900; Alexa488-MEK5 binding to MEKK3; stronger effect = lower value; AID 1894, 2009; shares compounds with MEKK3 PB1 HTS;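 active = binding response below 72% of control, or above a set upper limit, though filed actives all read lower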;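 also: 100% = DMSO only wells and 0% = binding blocked by excess unlabeled MEK5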
Numbers without * were called inactive; i = inactive; x = not tested or not shown; ! = repeats disagree; [ ] = remark or other dose.

SMILES	CHT PAM	MEKK3 PB1 HTS	SUMO Mot1 rescue	MEKK2 WT-MEK5	CHT inh	MEKK2 mut-MEK5	MEKK2wt confirm	MEKK2mut-MEK5	MEKK3 confirm
Clc1cccc(Nc2nc(-c3cccnc3)cs2)c1	i	x	148	154*	i	x	103	-1	102
O=C(NCc1ccc(F)cc1)C(c1cccnc1)N(C(=O)c1csnn1)c1ccccc1 (centres undefined)	i	99	6	100	i	10	x	x	x
O=C(COC(=O)C1(c2ccc(F)cc2)CCCC1)Nc1ncc(C(F)(F)F)cc1Cl	i	133*	13	111	i	2	101	-2	102
CCc1cc2cc(C(=O)N3CCN(Cc4ccccc4)CC3)sc2s1	i	77*[inhibitor]	112	91	i	-13	89	-11	85
Cc1ccc(C)c(NC(=O)CCC(=O)NNC(=S)Nc2ccccc2)c1	i	100	4	100	i	-1	x	x	x
Cc1ccc(NC(=O)CSc2nnc(COc3ccc(C#N)cc3)n2-c2ccccc2)cc1C	i	1.0*[inhibitor]	-1	1.0*[inhibitor]	i	-16	99	-4	95
CCN(CC(=O)NC1CCS(=O)(=O)C1)S(=O)(=O)c1ccc(Br)cc1 (centres undefined)	x	x	-3	x	x	x	x	x	x
O=C(COC(=O)Cc1ccc(F)cc1)NCc1ccco1	i	95	-3	102	i	-2	x	x	x
CCc1ccc(NC(=O)c2ccc3nc(N)sc3c2)cc1	i	101	-10	96	i	-1	x	x	x
NC(N)=N/N=C/c1ccc(OCc2ccccc2Cl)cc1	i	111	-11	208*	i	49*	209*	45	103
CCN(CC)C(=O)CSc1nnc(NC(=O)CCc2ccccc2)s1	i	156*	3	115	i	2	143	17	106
COc1ccc(OC)c(NC(=O)CC2SC(=Nc3ccc(F)cc3)N(CCC3=CCCCC3)C2=O)c1 (centres undefined)	i	139*	0	102	i	0	81	-44	83
CCOc1ccc(N2CC(C(=O)NCCCN3CCOCC3)CC2=O)cc1 (centres undefined)	i	2.0*[inhibitor]	6	3.0*[inhibitor]	i	-21	102	7	105
CCOc1ccccc1C(=O)N[C@H](C(=O)Nc1nc2c(s1)CCCC2)C(C)C	i	137*	-17	101	i	1	97	-2	102
CCOc1cc(C(=S)N2CCCCC2)ccc1OCC(=O)NCc1ccccc1	i	75*[inhibitor]	26	87	i	-8	107	7	106
CCOC(=O)c1ccc(NC(=O)CN2C(=O)C(CC)SC(CC)C2=O)cc1 (centres undefined)	i	148*	-2	109	i	1	103	2	99
COc1cc(/C=N/NC(=O)COc2cc(C)cc(C)c2)ccc1OS(=O)(=O)c1ccc(C)cc1	i	135*	82	98	i	0	98	1	101
COC(=O)c1ccccc1OCCCCN1CC(C)OC(C)C1 (centres undefined)	i	152*	225	102	i	1	109	12	108
Cc1ccc(OC(C)C(=O)Nc2ccc(S(=O)(=O)N3CCOCC3)cc2)cc1 (centres undefined)	i	97	-7	97	i	-2	x	x	x
COc1ccccc1/C=N\N=C(\N)c1ccccn1	i	98	-18	100	i	-2	x	x	x
CC(c1ccco1)N(C(=O)c1ccccc1NS(=O)(=O)c1cccc([N+](=O)[O-])c1)c1ccccn1 (centres undefined)	i	91	7	93	i	-3	x	x	x
O=S(=O)(NC(=S)NC1CCCCC1)c1ccccc1	i	4.0*[inhibitor]	-19	6.0*[inhibitor]	i	-23	99	-2	100
COc1ccc(-c2c(-c3ccc(OCC(=O)NN)cc3O)n[nH]c2C)cc1OC	i	104	-17	104	i	3	x	x	x
COC(=O)CCCC(=O)NC1CCCc2c1cnn2-c1ccc(F)cc1F (centres undefined)	i	99	0	106	i	5	x	x	x
Cc1nn(C)c(NC(=O)c2ccc(Cl)cc2Cl)c1Br	i	97	17	98	i	2	x	x	x
SMILES	CHT PAM	MEKK3 PB1 HTS	SUMO Mot1 rescue	MEKK2 WT-MEK5	CHT inh	MEKK2 mut-MEK5	MEKK2wt confirm	MEKK2mut-MEK5	MEKK3 confirm
Nc1ccc2nc(-c3cccc(-c4nc5ccc(N)cc5[nH]4)n3)[nH]c2c1	i	79*[inhibitor]	0	77	i	-13	96	-2	77
CC(=O)Nc1ccc(S(=O)(=O)Nc2ccc(S(=O)(=O)Nc3nccs3)cc2)cc1	i	98	-4	97	i	-3	x	x	x
Cc1cccc(C)c1Nc1ncnc(N)c1[N+](=O)[O-]	i	117	4	119	i	51*	107	11	104
CC1CCN(S(=O)(=O)c2ccc3c(ccn3CCC(=O)N3CCCCC3)c2)CC1	i	101	-6	98	i	0	x	x	x
Cc1ccc(-c2n[nH]c(=S)n2/N=C/c2c(C)[nH]n(-c3ccccc3)c2=O)cc1	i	86	-14	86	i	-15	x	x	x
CC1=C(C(=O)Nc2ccccc2)C(c2cccs2)NC(=O)N1 (centres undefined)	i	104	-7	103	i	4	x	x	x
C#CCn1cc(C=C2C(=O)c3ccccc3C2=O)c2ccccc21	x	36*[inhibitor]	x	80	x	-1	91	-4	101
COc1cc(/C=C2/C(=O)NN(c3ccc(Cl)cc3)C2=O)cc(Br)c1O	i	95	53	93	i	-2	x	x	x
COc1ccc(-c2nsc3c(N4CCCC4)ncnc23)cc1	i	-1.0*[inhibitor]	25	-2.0*[inhibitor]	i	-15	98	-2	98
